Screens from PubChem BioAssay.
HCV inh: inhibitors of hepatitis C virus infection; Huh7.5.1 HCVcc-Cre infection, luciferase reporter, 44 h; Potency, µM (titrated, usually from 41.8 µM), for the others: at the top dose activity change, negative = inhibition, hits mostly inhibitors; 340,000 compounds, 3.4% hits; AID 651820
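After 44 h co-culture of compound, cells and HCVcc-Cre (~0.5 moi), substrate is added for 15 min at room temperature and luciferase measured over 15 sec. Cells were seeded at 1,000/well and pre-cultured 4 h.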
MARV entry inh: Marburg virus entry inhibition. Potency, µM (series often up to 37.8 µM), for the others: at the top dose activity change, negative = inhibition, hits mostly inhibitors. AID 540276. Marburg virus pseudotyped entry inhibition, cell reporter. 300,000 compounds, 1.8% hits; calls by dose curve; tested in HEK293 cells
Sm TGR inh: S. mansoni TGR enzyme inhibition | Q962Y6 | purified TGR, DTNB reduction, TNB absorbance 405 nm | Potency, µM (series often up to 114 µM), inactives show top-dose activity change, negative = inhibition, hits mostly inhibitors | 360,000 compounds, 3% hits | AID 485364; further: nearly all actives have a fitted effect of over 60% in size
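Kinetic colorimetric format: TGR-catalysed, NADPH-driven DTNB reduction monitored via TNB absorbance. Enzyme dispensed at 20 nM; compound exposure 15 min at room temperature before reaction start.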
RE007 growth inh: less growth of the S. pombe RE007 Vpr strain | S. pombe RE007 Vpr strain, BacTiter-Glo ATP luminescence, 24 h | Potency, µM (top dose mostly 92.2 µM), for the others: top-dose activity change, negative = less growth, usual class: inhibitors | 360,000 compounds, 0.21% hits | AID 651644; active means well fitted falling curve with a large enough effect; inconclusive means small, poorly fitted or top-dose-only effect; inactive means no such curve, though single readings can be large or run the other way; further: nearly all actives have a fitted effect of over 50% in size
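Fission yeast strain RE007, carrying one chromosomally integrated HIV-1 vpr copy, was seeded at OD 0.01 in PMG+AL medium with 23 nL pinned compound. After 24 h at 30 °C and 99% humidity, viability was read by BacTiter-Glo luminescence.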
Lassa entry inh: inhibitors of Lassa virus binding or cell entry; Lassa virus pseudotype entry inhibition, cell reporter; 300,000 compounds, 1.2% hits; Potency, µM (highest dose often 37.9 µM), for the others: at the top dose activity change, negative = inhibition, most hits filed as inhibitors; calls by dose curve; tested in HEK293 cells; further: nearly all actives have a fitted effect of over 50% in size
FMDV antiviral: foot and mouth disease virus antiviral activity. FMDV antiviral cell-based qHTS. Potency, µM (series often up to 57.9 µM), without a hit: at the top dose activity change, negative = inhibition, hits mostly inhibitors. 410,000 compounds, 1.2% hits; calls by dose curve; tested in HEK293T cells; further: read-out not given here; nearly all actives have a fitted effect of over 45% in size
* hit, by the source's call; ? = inconclusive; . = no result given; [ ] = dose if it differs, or a comment. Shown are actives, neighbours in structure and some others; about 7.2% of the full set was active somewhere. Unless noted, the call rests on the fitted dose curve; in most records, active means well fitted curve in the direction sought with a large enough effect; inconclusive means small, poorly fitted or top-dose-only effect, or another doubt; inactive means no such curve, though single readings can be large; an effect the other way counts as inactive or inconclusive. On the % scale 0 is the no-effect control and ±100 the full control effect; potency means the concentration at half of the fitted maximal effect.

SMILES | HCV inh | MARV entry inh | Sm TGR inh | RE007 growth inh | Lassa entry inh | FMDV antiviral
COc1ccc(Nc2nc(-c3cccc([N+](=O)[O-])c3)nc3ccccc23)cc1 | ? | 15µM* | 9% | -10% | ? | 40µM*
COc1ccc(-c2nc(C#N)c(NCc3ccc(F)cc3)o2)cc1OC | 3.5µM* | 0% | 24% | -3% | -1% | ?
CCCNC(=O)CS(=O)Cc1nc(-c2ccc(OC)cc2)oc1C (configuration not stated) | -5% | . | 50µM* | 1% | . | -6%
COc1ccccc1CCC(=O)OCC(=O)Nc1ccc(C)c(S(=O)(=O)N2CCCCC2)c1 | 32% | -7% | 2% | -8% | 8% | -15%
Cc1ccc(CSc2nnc(-n3c(=O)c(C#N)cc4c(=O)n5cc(C)ccc5nc43)s2)cc1 | . | -29%[46.1 µM] | 1% | . | 24%[46.1 µM] | 5%
Cc1cc(NC(=O)CSc2nnc3ccc(-c4ccccc4)nn23)no1 | . | . | . | 9% | . | -13%
CCCCn1c(NC(=O)c2ccccc2)nc2ccccc21 | 13µM* | ? | 0% | ? | ? | .
COc1ccc(NC(=O)C2CCCN(S(=O)(=O)c3cccnc3)C2)cc1OC (configuration not stated) | -4% | . | 7% | -4% | . | -13%
Cn1c(=O)c2c(nc(NCCO)n2CCCc2ccccc2)n(C)c1=O | 16µM* | . | 18% | -8% | . | ?
Cc1ccc(CCNC(=O)c2ccc3c(c2)N(Cc2cccc(Cl)c2)C(=O)c2ccccc2S3(=O)=O)cc1 | . | . | 15% | . | -25%[46.1 µM] | -13%
CCOC(=O)c1ccc(-[n+]2c(-c3ccccc3)cc(-c3ccccc3)cc2-c2ccccc2)cc1 | 0.63µM* | . | -2% | -15% | . | -20%
CC[C@@]1(c2ccccc2OC)C(=O)N(C(=O)OC)N1C(=O)OC | 36% | . | 25µM* | -12% | . | ?
O=C(CN1C(=O)COc2ccccc21)N1CCOCC1 | 22% | . | 0% | -13% | . | -18%
COc1ccccc1OCC(=O)NCC(c1cccs1)N1CCOCC1 (configuration not stated) | 23% | 27% | -6% | 4% | -1% | -17%
CN(Cc1ccccc1)C(NC(=O)c1ccccc1)C(Cl)(Cl)Cl (configuration not stated) | ? | -28% | ? | 4% | 21µM* | -21%
O=C(/C=C/c1ccco1)OCC(=O)c1cccc([N+](=O)[O-])c1 | 4% | 12%[46.1 µM] | -33% | 4% | 3% | 6%
Cc1nc2c3cc(F)ccc3n(CCN3CCCCC3)c2s1 | -29% | 7.1µM* | 10% | -1% | -29%[46.1 µM] | -22%
CCOc1ccc(C2c3c(oc4ccc(C)cc4c3=O)C(=O)N2c2nc(C)c(C)s2)cc1OC (configuration not stated) | . | -18%[46.1 µM] | -11% | . | ? | -16%
CCN(CC)S(=O)(=O)c1ccc(N/N=C/c2cc(OC)ccc2O)nc1 | 2.8µM* | ? | -1% | 17% | ? | -24%
CCn1cc(C(=O)O)c(=O)c2cnc(N3CCCC3)nc21 | . | . | . | . | . | -6%
CCOC(=O)c1c(NC(=O)CSc2nnc3c(n2)[nH]c2ccc(F)cc23)sc(C(C)=O)c1C | ? | -3% | 5% | 0% | -22% | 17%
CCCc1cc(Nc2c(C)n(C)n(-c3ccccc3)c2=O)n2c(nc3ccccc32)c1C#N | -5% | 17% | 14µM* | -3% | 4% | 24%
Cc1nn(Cc2ccc(C(=O)NN)o2)c(C)c1Cl | 13µM* | . | 0% | -1% | . | -19%
COc1ccc(N2C(=O)CC(N3CCC(O)(c4ccc(Cl)cc4)CC3)C2=O)cc1 (configuration not stated) | -3% | 12% | 50µM* | ? | 10% | -21%
COc1ccc(/C=C2\CCc3ccccc3C2=O)cc1Cn1cccn1 | ? | 18µM* | 14% | -13% | ? | -99%
SMILES | HCV inh | MARV entry inh | Sm TGR inh | RE007 growth inh | Lassa entry inh | FMDV antiviral
O=C(Nc1ccc(N2CCOCC2)c(Cl)c1)c1ccc2c(c1)OCCO2 | 11µM* | . | 3% | 6% | . | -17%
COc1ccc(/C=C2\Cc3ccccc3C2=O)cc1OC | -15% | . | -8% | -5% | . | 43%
COc1cccc(-c2nc(CS(=O)CC(=O)NC3CCCC3)c(C)o2)c1 (configuration not stated) | -17% | . | ? | -3% | . | -10%
Cc1c(CCOC(=O)c2ccc(Cl)cc2Cl)sc[n+]1CC(=O)c1ccc(Br)cc1 | 14µM* | . | . | -13% | . | -27%
O=C(C[n+]1ccccc1)Nc1ccccc1[N+](=O)[O-] | 13% | 9%[46.1 µM] | ? | -3% | 16%[46.1 µM] | -5%
COc1cccc(CNC(=O)C2(c3cccs3)CCOCC2)c1 | . | . | 10% | . | -8%[46.1 µM] | 0%
CCc1ccc(/C=C2\SC(=S)N(CCCC(=O)Nc3ccccn3)C2=O)cc1 | -4% | ? | 3% | -8% | 11µM* | 20µM*
CCOc1ccc(-c2nnc3sc(COc4ccc(C)cc4)nn23)cc1 | 16% | 7%[46.1 µM] | -1% | -2% | 8.2µM* | 0%
Cc1ccc(-c2csc3nc(C)n(-n4c(C)ccc4C)c(=O)c23)o1 | -49% | ? | 6.3µM* | 1% | -15% | -12%
Cc1ccccc1C1(CC(=O)N2CCCC(C)C2)CC(=O)N(Cc2cccnc2)C1=O (configuration not stated) | . | . | . | . | . | 6%
O=C(Nc1cccc(F)c1)C1CCN(S(=O)(=O)c2ccc3[nH]c4c(c3c2)CCCCC4)CC1 | . | . | 0% | . | ? | 0%
Cc1nc(NC(=O)c2ccccc2)sc1-c1csc(NCc2ccccc2)n1 | ? | ? | 0% | -1% | -24% | -17%
CC1=C(c2ccc(F)cc2)S(=O)(=O)N=C1N1CCC(C(=O)NCCc2ccco2)CC1 | . | . | -26% | . | 6%[46.1 µM] | -3%
C=CCN1C(c2cccc(C(F)(F)F)c2)=CS/C1=C(\C#N)c1nnc(N2CCOCC2)n1-c1ccccc1 | . | . | . | -6% | . | -19%
CCCc1c(-c2ccccc2F)ncn1CCc1ccccc1OC | . | . | . | -16% | . | 32µM*
COc1cc(/C=N\n2nnnc2N)ccc1O | . | 10% | . | . | . | .
Cc1ccc(C(=O)NCCc2nnc3n2CCN(Cc2ccc4ccccc4c2)CC3)c(C)c1 | . | . | . | . | . | -12%
CCOC(=O)C1CC2=C(CCCC2=O)NC1=O (configuration not stated) | 1% | . | . | -17% | . | -23%
CCn1c(=O)c([N+](=O)[O-])c(NCCN(C)C)c2ccccc21 | 21% | . | 11% | 2% | . | -10%
Cc1noc(C(=O)NCc2ccccc2)c1Cl | -7% | . | 5% | 2% | . | 0%
CC(=O)Nc1ccc(Nc2nc(C)c([N+](=O)[O-])c(N(C)c3ccccc3)n2)cc1 | 18µM* | -16% | -13% | -8% | ? | 32µM*
CCOc1ccc(CNC(=O)c2cc3c(s2)-c2ccccc2OC3)cc1 | . | 12%[46.1 µM] | -2% | . | . | 17%
Cc1ccc2cc3cc(C(=O)N4CCN(Cc5ccccc5)CC4)sc3nc2c1 | ? | 20% | -27% | -12% | 0% | 17%
